# Measurements: the supplement of paper PMC10011410
# ± gives the standard deviation of the averaged measurements.
# System: AmpC beta-lactamase (E. coli)
# Assay: AmpC inhibition relative to DMSO; higher = more inhibition
# Procedure: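 Aggregation counter-screen: inhibition of E. coli AmpC beta-lactamase (5 nM, nitrocefin substrate, 50 mM sodium phosphate pH 7.0, RT, 5 min) by KAT inhibitors at 4, 11, 33 and 100 uM, with or without 0.01% Triton X-100. Percent inhibition is relative to DMSO controls. Four technical replicates.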
# [1] = 4 µM, detergent: 0.01% Triton X-100
# [2] = 11 µM, detergent: 0.01% Triton X-100
# [3] = 33 µM, detergent: 0.01% Triton X-100
# [4] = 100 µM, detergent: 0.01% Triton X-100
# [5] = 100 µM, detergent: no detergent
Compound,AmpC inhibition [1],"AmpC inhibition (4 µM, detergent: no detergent)",AmpC inhibition [2],"AmpC inhibition (11 µM, detergent: no detergent)",AmpC inhibition [3],"AmpC inhibition (33 µM, detergent: no detergent)",AmpC inhibition [4],AmpC inhibition [5]
c1cc(SSc2ccns2)sn1,7.81 ± 8.7%,-0.684 ± 6.7%,6.83 ± 7.1%,5.01 ± 6.3%,7.13 ± 7.9%,3.34 ± 12%,9.28 ± 4%,11 ± 4.2%
CCCC1(c2ccccc2)NC(=O)N(CC(=O)N(C)Cc2c(F)cccc2Cl)C1=O (stereo not given),14.2 ± 2.9%,-1.7 ± 2%,7.15 ± 9.5%,11.6 ± 7.8%,6.15 ± 7.3%,5.75 ± 6.8%,6.78 ± 1.8%,3.79 ± 0.91%
CC1=NN(c2ccc(C(=O)O)cc2)C(=O)/C1=C\c1ccc(-c2cc(C)c(C)cc2[N+](=O)[O-])o1,1.81 ± 2.9%,-0.0252 ± 5.8%,8.78 ± 2.2%,-41.4 ± 11%,5.34 ± 3.4%,-43.6 ± 23%,5.65 ± 3.5%,4.46 ± 2.3%
CNC(=O)Nc1ccc2c(c1)CC[C@@]21OC(=O)N(CC(=O)N(Cc2ccc(F)cc2)[C@@H](C)C(F)(F)F)C1=O,5.14 ± 2.9%,-1.32 ± 9.8%,5.67 ± 2.5%,5.86 ± 3.8%,-0.581 ± 4.1%,-6.17 ± 3.8%,-3 ± 2.8%,-3.55 ± 4.8%
O=C(NNS(=O)(=O)c1ccccc1F)c1cc(F)cc(-c2ccccn2)c1,10.7 ± 1.2%,1.11 ± 11%,5.78 ± 2.7%,8.02 ± 4.7%,-0.0162 ± 1.5%,4.81 ± 1.3%,0.832 ± 4.9%,5.91 ± 3.5%
